PubChem BioAssay AID588590 (National Center for Advancing Translational Sciences (NCATS), 2011)
Screen size: about 390,000 compounds; about 4,000 (1%) were called active. Inconclusive results (about 7%) are left out. Calls come from the whole dose curve; as a rule, active = well fitted inhibition curve with a large enough effect; inconclusive = small, poorly fitted or top-dose-only effect, or another doubt; inactive = no such curve, though single readings can be large or run the other way. For the sample, actives were picked, then their nearest neighbours and some compounds at random.

target: DNA polymerase iota (Homo sapiens) (UniProt Q9UNA4); assay: qHTS for Inhibitors of Polymerase Iota; conditions: Pol iota fluorescent replication assay, 10 min; series mostly up to 115 µM; activity, negative = inhibition: at the top concentration
Procedure, shortened: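 Fluorescent replication assay read twice, at 0 min and 10 min after adding 50 nM (final) substrate. Enzyme (10 nM) and compounds were first incubated 15 min at room temperature; enzyme-free buffer wells were negative controls.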
Potency is the fitted concentration of half-maximal effect.

Sequence of DNA polymerase iota (Homo sapiens) (Q9UNA4 whole entry, looked up): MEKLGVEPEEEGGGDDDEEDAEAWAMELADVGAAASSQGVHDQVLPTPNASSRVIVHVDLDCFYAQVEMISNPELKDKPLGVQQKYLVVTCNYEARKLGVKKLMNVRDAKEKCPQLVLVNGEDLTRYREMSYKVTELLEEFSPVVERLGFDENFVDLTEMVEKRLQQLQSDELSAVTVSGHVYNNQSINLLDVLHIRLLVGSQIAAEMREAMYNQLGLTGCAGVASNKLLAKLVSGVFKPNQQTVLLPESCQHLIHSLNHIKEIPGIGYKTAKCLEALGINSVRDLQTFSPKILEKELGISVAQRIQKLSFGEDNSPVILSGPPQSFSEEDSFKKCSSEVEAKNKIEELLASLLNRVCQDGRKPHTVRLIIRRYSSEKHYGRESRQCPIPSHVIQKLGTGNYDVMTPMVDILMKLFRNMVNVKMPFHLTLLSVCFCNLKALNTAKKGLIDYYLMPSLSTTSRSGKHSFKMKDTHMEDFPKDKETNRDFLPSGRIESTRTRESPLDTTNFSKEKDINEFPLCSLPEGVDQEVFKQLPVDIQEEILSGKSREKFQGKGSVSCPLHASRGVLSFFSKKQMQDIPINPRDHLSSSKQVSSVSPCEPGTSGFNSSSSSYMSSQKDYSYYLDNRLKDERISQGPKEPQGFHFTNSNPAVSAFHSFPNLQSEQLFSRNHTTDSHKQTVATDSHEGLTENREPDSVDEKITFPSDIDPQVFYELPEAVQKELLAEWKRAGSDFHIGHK

Row | SMILES | activity, negative = inhibition | Potency
1 | CCN(CC)S(=O)(=O)c1ccc2c(c1)N(CC(=O)NCc1ccccc1)C(=O)CS2 | 13.7% (inactive) | 
2 | CC(C)c1ccc(NS(=O)(=O)c2ccc3[nH]cc(C(=O)NC4CCCC4)c(=O)c3c2)cc1 |  | 79.4 µM (active)
3 | COc1ccc(N2C(=O)CC(Nc3ccc(F)cc3)C2=O)c([N+](=O)[O-])c1 (centres undefined) | 135% (inactive) | 
4 | Cc1ccc(-n2c(=O)c3cccnc3n2CC(=O)Nc2ccccc2C(F)(F)F)cc1C | -0.67% (inactive) | 
5 | COc1ccc(NC(=O)C2CCCN(S(=O)(=O)c3cccc4nonc34)C2)cc1Cl (centres undefined) | -4.75% (inactive) | 
6 | OC[C@H]1O[C@@H](n2cnc3c(NC4CCCC4)ncnc32)[C@H](O)[C@H]1O | -2.79% [at 58.9 µM] (inactive) | 
7 | O=C(NCCc1ccccn1)c1cc(-c2ccc(Cl)cc2)nc2ccccc12 | -7.04% (inactive) | 
8 | Cc1ccc(Cn2c(=O)n(-c3ccc(C)cc3)c(=O)c3c2c2cc(C)ccc2n3C)cc1 | 1.68% (inactive) | 
9 | O=[N+]([O-])c1ccc(COc2ccccc2CN2CCOCC2)cc1 | 35.4% (inactive) | 
10 | Cc1ccc2nc(-c3ccc(C)c(NC(=O)Cc4ccccc4)c3)oc2c1 | 17.9% (inactive) | 
11 | O=C(Cn1cnc2ccccc2c1=O)NNC(=O)c1ccccc1F | 85.9% (inactive) | 
12 | O=C(Nc1ccccc1)N(Cc1cccnc1)Cc1ccco1 | -13.8% (inactive) | 
13 | Cc1ccc(S(=O)(=O)N(CC(=O)NCc2ccco2)c2ccccc2C)cc1 | 42.4% (inactive) | 
14 | CCc1cccc(NC(=O)CN(C)S(=O)(=O)c2ccc3[nH]c4c(c3c2)CCCC4)c1 | 1.4% (inactive) | 
15 | Cc1cc(F)ccc1NS(=O)(=O)c1ccc(-n2cccn2)cc1 | 1.94% (inactive) | 
16 | CCOc1cc2[nH]c(=O)n(Cc3ccc(C(=O)NCCN(CC)CC)cc3)c(=O)c2cc1OCC | 22.6% (inactive) | 
17 | CSc1ccc(CCNC(=O)c2cnn(-c3ccccc3)c2-n2cccc2)cc1 | 8.13% (inactive) | 
18 | CCc1ccc(N2CC(C(=O)N3CCCCCC3)CC2=O)cc1 (centres undefined) | -6.39% (inactive) | 
19 | COc1ccc(C(=O)n2nc(-c3ccc(Cl)cc3)nc2N)cc1OC | 8.66% (inactive) | 
20 | O=C(CN1C(=O)c2cccc3cccc1c23)Nc1ccccc1 | 120% (inactive) | 
21 | CCc1nnc(NC(=O)Cc2cccs2)s1 |  | 11.2 µM (active)
22 | O=C(COc1ccc(Cl)cc1)N1CCN(S(=O)(=O)c2ccc(Cl)cc2)CC1 | 0.841% (inactive) | 

Row | SMILES | activity, negative = inhibition | Potency
23 | CCOC(=O)CC1C(=O)NCCN1c1nc2c(C)cccn2c(=O)c1/C=C1\SC(=S)N(C(C)CC)C1=O (centres undefined) |  | 39.8 µM (active)
24 | CCC(CC)C(=O)Nc1ccc(S(=O)(=O)Nc2nccs2)cc1 | 111% (inactive) | 
25 | COc1ccc(-c2ccnc(SCC(=O)N3CCOCC3)n2)cc1 | -10.2% (inactive) | 
26 | Cc1ccc(Cc2c(C)nc3nc(SCC(=O)NCCN4CCOCC4)nn3c2C)cc1 | 6.43% (inactive) | 
27 | O=C(CN1C(=O)CCn2nc(-c3ccccc3)cc21)NCc1ccccc1 | 15.2% (inactive) | 
28 | COc1ccccc1OC(C)C(=O)Nc1ccc(S(=O)(=O)Nc2nccs2)cc1 (centres undefined) | 76.1% (inactive) | 
29 | COc1ccc(CCNC(=O)Cn2c(=O)cc(C(F)(F)F)c3c(C)nn(C)c32)c(OC)c1 | -7.16% (inactive) | 
30 | Cn1c(SCC(=O)N2CCCc3ccccc32)ncc(C(=O)Nc2ccc(F)cc2)c1=O | 17.9% (inactive) | 
31 | O=C(COC(=O)/C=C/c1ccc(Br)o1)Nc1cccc(S(=O)(=O)N2CCOCC2)c1 |  | 20 µM (active)
32 | Cn1c(=O)nc2n(-c3ccc(Br)cc3)c3cccc(Cl)c3cc-2c1=O | 9.36% (inactive) | 
33 | CCCCc1nn2c(=O)cc(COC(=O)c3ccccc3NC(=O)C(C)(C)C)nc2s1 | 2.84% (inactive) | 
34 | CC1CCCN(c2nc3c(S(=O)(=O)c4ccc(C(C)C)cc4)nnn3c3ccsc23)C1 (centres undefined) | 28.7% (inactive) | 
35 | COc1cc(NC(=O)CSc2nc3nc(C)c(Cc4ccc(C)cc4)c(C)n3n2)cc(OC)c1OC | 14.9% (inactive) | 
36 | O=C(O)C(c1ccccc1)N1C(=O)/C(=C\c2ccc(-c3cccc(Cl)c3)o2)SC1=S (centres undefined) |  | 31.6 µM (active)
37 | CCOc1ccccc1NC(=O)CN1CCN(S(=O)(=O)c2ccc(Br)cc2)CC1 | 3.35% (inactive) | 
38 | COc1ccc(C2Nc3ccc(NC(=O)COC(C)=O)cc3C(=O)N2Cc2ccccc2)cc1COc1ccc(NC(C)=O)cc1 (centres undefined) | 15.4% (inactive) | 
39 | O=C(O)c1cccnc1NC1CCCC1 |  | 89.1 µM (active)
40 | CC/C=C/C(=O)N1CC2(CC(c3cccc(NC(=O)CC)c3)=NO2)C[C@H]1C(N)=O (some centres undefined) | 13.9% (inactive) | 
41 | CCOc1ccc(Nc2oc(/C=C/c3ccc(F)cc3)nc2C#N)cc1 | -6.11% (inactive) | 
42 | Cc1ccc(N2NC(=O)/C(=C/C=C/c3ccco3)C2=O)cc1C |  | 20 µM (active)
43 | O=C(NCc1ccco1)c1nc2ncccn2n1 | 3.64% (inactive) | 
44 | COC(=O)C1=C(c2ccccc2)c2ccccc2S(=O)(=O)N1CC(=O)Nc1ccccc1C(F)(F)F | -2.37% (inactive) | 

Row | SMILES | activity, negative = inhibition | Potency
45 | COc1cccc(N=C2SC(C(=O)Nc3cccc(Cl)c3)CC(=O)N2C)c1 (centres undefined) | -6.41% (inactive) | 
46 | CCCN1C(=O)C(NS(=O)(=O)c2ccc(N)cc2)(C(F)(F)F)C(C(=O)OC)=C1C (centres undefined) | 21.5% (inactive) | 
47 | Cc1cccc(CN2Cc3cccc4c3[C@H](C=CC4)CC2=S)c1 | 31.4% (inactive) | 
48 | COc1ccc(CCNC(=O)c2ccc3c(c2)sc2nc(-c4ccc(C)cc4)cn23)cc1OC | 6.49% (inactive) | 
49 | COc1cc(/C=C2/SC(=S)N(Cc3ccccc3)C2=O)cc(OC)c1O |  | 44.7 µM (active)
50 | OCCNc1ncnc2oc(-c3ccco3)c(-c3ccco3)c12 |  | 12.6 µM (active)
51 | CO[C@H]1O[C@@H]2O[C@@]3(C)CC[C@@H]4[C@@H](C)CC[C@@H]([C@H]1C)[C@@]24OO3 | 3.25% (inactive) | 
52 | ClC/C=C/C[n+]1ccccc1Cl | -0.0585% (inactive) | 
53 | COc1ccccc1-c1ccnc2[nH]n(-c3ccccc3)c(=O)c12 | -9.07% (inactive) | 
54 | O=C(COc1ccc(Cl)cc1)Nc1ccc(-c2nc3cc(Cl)ccc3o2)c(O)c1 | 28.2% (inactive) | 
55 | O=C(NC(=S)Nc1cc(C(F)(F)F)ccc1N1CCOCC1)c1ccc(-c2cccc(Cl)c2)o1 | -8.99% (inactive) | 
56 | O=C1CC(c2ccccc2)CC2=C1C(c1ccco1)n1nc(C(F)(F)F)nc1N2 (centres undefined) | 36.4% (inactive) | 
57 | CCC(=O)N1CCc2cc(Br)cc(S(=O)(=O)CCC(=O)NCc3ccccc3OC)c21 | -18% (inactive) | 
58 | CN(C)CCNC(=O)c1ccc(Cl)c2cc3ccccc3nc12 |  | 89.1 µM (active)
59 | O=C(CCNC(=O)c1ccccc1Cl)NN=Cc1ccco1 | 29.4% (inactive) | 
60 | O=C(NC1CC(=O)N(c2ccccc2)C1)c1ccco1 (centres undefined) | 18.3% (inactive) | 
61 | CCCCN(C)c1nnc(NC(=O)Nc2ccc(Br)c(C)c2)s1 | 59.7% (inactive) | 
62 | CCOC(=O)CSC1=Nc2ccccc2C2=NC(CCC(=O)NCc3ccc(F)cc3)C(=O)N12 (centres undefined) | 0.348% (inactive) | 
63 | Cc1ccc(Cl)cc1NC(=O)/C(C#N)=C\c1cn(Cc2ccc(F)cc2)c2ccccc12 |  | 89.1 µM (active)
64 | COc1ccc(OC)c(CNC(=O)CN2C(=O)CCn3nc(-c4cn(C)c5ccccc45)cc32)c1 | -3.3% (inactive) | 
